From PMC4336329 (PLoS ONE, 2015)
About 2,200 (0.71%) of roughly 310,000 compounds showed an effect of 50% or more. Effects have a minus sign here. Only a selection was taken, and strong results are over-represented in it overall.

What follows are compounds tested against human ether-à-go-go-related gene (hERG) potassium channel (human, UniProt Q12809) (assay: primary screen, population patch clamp on CHO cells stably expressing hERG; higher = less effect of the substance).
Procedure: Briefly, Chinese hamster ovary (CHO) cells stably expressing the hERG channel were dislodged from tissue culture flasks and dispensed into PPC plates. […] During the recording, background leak currents were estimated by a 100 ms step to -80 mV from an initial holding potential of -70 mV and subtracted from the subsequent current measurement. The campaign was conducted in two phases using slight differences in recording protocol. In the first phase, the initial voltage pulse used a 100 ms step to -30 mV from a holding potential of -70 mV, a 2 s conditioning step to +25 mV, and a 2 s test step to -30 mV. During the second phase of the screen, the potential during the conditioning step was raised to +45 mV. In both phases of the campaign, a secondary voltage pulse was applied using the same parameters as the second phase initial pulse. The initial and secondary pulses were applied in the absence of compound, and upon application of 1 μM and 10 μM test concentrations. Small molecule effects on hERG current density were quantified by […].

Sequence of human ether-à-go-go-related gene (hERG) potassium channel (Q12809 whole entry, looked up): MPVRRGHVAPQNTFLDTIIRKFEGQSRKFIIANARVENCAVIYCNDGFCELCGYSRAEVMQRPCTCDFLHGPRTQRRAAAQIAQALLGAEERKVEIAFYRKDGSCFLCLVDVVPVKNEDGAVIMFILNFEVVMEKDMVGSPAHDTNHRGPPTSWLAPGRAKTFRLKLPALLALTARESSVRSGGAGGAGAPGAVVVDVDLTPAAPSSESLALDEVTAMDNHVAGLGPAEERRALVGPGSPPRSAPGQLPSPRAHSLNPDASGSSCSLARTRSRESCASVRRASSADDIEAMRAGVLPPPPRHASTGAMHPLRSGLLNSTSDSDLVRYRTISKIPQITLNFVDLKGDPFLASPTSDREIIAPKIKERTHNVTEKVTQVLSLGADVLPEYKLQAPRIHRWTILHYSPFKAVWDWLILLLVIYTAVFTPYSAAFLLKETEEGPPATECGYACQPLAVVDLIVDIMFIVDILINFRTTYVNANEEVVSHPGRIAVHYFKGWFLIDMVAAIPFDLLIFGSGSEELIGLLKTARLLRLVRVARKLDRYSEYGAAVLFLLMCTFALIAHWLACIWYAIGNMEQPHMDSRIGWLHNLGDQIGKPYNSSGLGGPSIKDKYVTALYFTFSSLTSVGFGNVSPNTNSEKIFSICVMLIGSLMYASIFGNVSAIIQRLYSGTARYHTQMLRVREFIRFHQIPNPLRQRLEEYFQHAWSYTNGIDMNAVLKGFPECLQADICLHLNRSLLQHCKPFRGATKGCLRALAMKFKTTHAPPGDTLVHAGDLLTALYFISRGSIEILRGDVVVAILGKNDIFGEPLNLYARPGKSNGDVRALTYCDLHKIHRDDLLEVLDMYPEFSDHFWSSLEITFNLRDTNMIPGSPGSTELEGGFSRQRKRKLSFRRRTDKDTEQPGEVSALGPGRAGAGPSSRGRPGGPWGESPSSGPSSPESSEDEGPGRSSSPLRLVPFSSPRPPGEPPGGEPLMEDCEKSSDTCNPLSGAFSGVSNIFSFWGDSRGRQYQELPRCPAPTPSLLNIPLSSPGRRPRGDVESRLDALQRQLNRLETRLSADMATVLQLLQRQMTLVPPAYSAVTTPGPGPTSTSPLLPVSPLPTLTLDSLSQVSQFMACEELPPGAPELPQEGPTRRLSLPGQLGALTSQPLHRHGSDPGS

| SMILES | hERG current change (%, negative = inhibition) at 1uM |
| --- | --- |
| O=P1(Nn2cnnc2)C=C(c2ccccc2)OC(c2ccccc2)=C1 | -9.39% |
| COc1ccc(S(=O)(=O)N2CCN(CC(=O)Nc3cccc(F)c3)CC2)cc1 | -8.66% |
| O=C1c2ccccc2C(=O)N1CCn1ccnc1 | 17.7% |
| COc1cccc(C(=O)Nc2cccc(-c3nc4ncccc4o3)c2C)c1 | 12.6% |
| Fc1ccc2[nH]c3c(NCc4ccccc4)ncnc3c2c1 | 15.4% |
| Cc1nc2ccccn2c(=O)c1CCN1CCC(C(=O)c2ccc(F)cc2)CC1 | -66.2% |
| Cc1cc(Cl)c(OCCCNC2CCCC2)c(Br)c1.O=C(O)C(=O)O | -6.84% |
| COc1ccc(C(=O)C2CCCN(Cc3cccn3-c3ccccn3)C2)c(C)c1 (stereo not shown) | -84.8% |
| CCN(CC)CCC(c1ccc2c(c1)OCO2)c1c(O)cc(OC)cc1OC (stereo not shown) | -73.4% |
| Cc1ccccc1C(=O)Nc1ccnn1C1CCN(Cc2cnn(C)c2)CC1 | -1.26% |
| Cc1ccc(SC[C@H](Cc2ccccc2)N2CCN(CCc3ccccc3)CCC2=O)cc1 | 8.27% |
| CCOc1ccccc1-n1c(SCC(=O)NC(C)CC)nnc1-c1ccoc1C (stereo not shown) | -2.44% |
| O=C(NCc1ccc(F)cc1)C1CCN(C(=O)NCc2ccccc2)CC1 | 19.1% |
| O=c1c2ccccc2c(/C=N/c2nnc(Cc3ccccc3)s2)c(O)n1-c1ccc(Cl)cn1 | 11.3% |
| COc1ccc(CCNC(=O)Cc2cccs2)cc1 | 16.8% |
| CCc1nn(CC(=O)NCCCN2CCc3ccccc3C2)c(=O)c2cc3sccc3n12 | -53.8% |
| CC1CCc2c(sc(NC(=O)COC(=O)c3ccccc3NCc3ccco3)c2C#N)C1 (stereo not shown) | 12.9% |
| CCOC(=O)C1CCN(S(=O)(=O)c2ccc3[nH]c(=O)ccc3c2)CC1 | -2.48% |
| Cc1cc(Cl)ccc1Oc1ncnc2oc(-c3ccccc3)cc12 | 6.84% |
| NC(=O)c1cc(S(=O)(=O)N2CCN(c3cccc(Cl)c3)CC2)cs1 | 18.9% |
| Cc1cc(C(=O)N2CCN(c3ccc([N+](=O)[O-])cc3)CC2)no1 | -36% |
| O=C(NCC1CCCO1)c1cccc2ccccc12 (stereo not shown) | 17.8% |
| Cc1ccc(S(=O)(=O)N2CCN(Cc3ccccc3)CC2)cc1 | 10% |

| SMILES | hERG current change (%, negative = inhibition) at 1uM |
| --- | --- |
| COc1ccc2cc(C(=O)N3CCCCCC3)sc(=O)c2c1OC | 1.33% |
| Cc1nc2ccccc2nc1CN1CCN(Cc2ccc(F)c(F)c2)C(CCO)C1 (stereo not shown) | -6.36% |
| O=C(Nc1cccc(Cl)c1)c1cncn1-c1ccc(F)cc1 | -52.8% |
| OCC1(Cc2ccccc2C(F)(F)F)CCN(Cc2ccccc2)CC1 | 3.01% |
| COc1cccc(C(=O)N(C)CC2CCN(CCc3cccc(C(F)(F)F)c3)CC2)c1 | -70.3% |
| COc1ccc(Nc2nc(N)nc(CN3CCC(Cc4ccccc4)CC3)n2)cc1 | -81% |
| O=C(CN1CCN(c2cccc(Cl)c2)CC1)Nc1ccc([N+](=O)[O-])cc1C(=O)Nc1ccccc1F | 11.4% |
| OCCC1CN(Cc2cccn2-c2nccs2)CCN1Cc1ccc(F)c(F)c1 (stereo not shown) | -85% |
| COc1ccc(-c2cc(-c3cccs3)c(C#N)c(SCC(=O)NCc3ccccc3OC)n2)cc1 | -3.19% |
| CC(NCC(=O)NCCc1ccc(S(N)(=O)=O)cc1)c1ccc(F)cc1 (stereo not shown) | 15.1% |
| Cc1cccc(N2CCN(C(=O)c3cc4c(=O)[nH]c5ccccc5c4n3C)CC2)c1C | 11.2% |
| CCCCCn1c(CN2CCN(Cc3ccccc3)CC2)nc2c1c(=O)[nH]c(=O)n2C | -72.5% |
| CCOC(=O)C1CCN(C2CCN(C(=O)c3oc4c(C)c(C)ccc4c3C)CC2)CC1 | -15.6% |
| C/C(=N/NC(=O)Cc1ccccc1)c1ccc(C)s1 | 11.5% |
| O=C(c1ccc(OC2CCN(C/C=C/c3ccc(F)cc3)CC2)cc1)N1CCCC1 | -74.9% |
| COc1ccc(C=O)cc1Cn1ccnc1C.Cl | 15.4% |
| Cc1cc(C)c(NC(=O)CCCSc2nnc(N)s2)c(C)c1 | -4.26% |
| COc1ccccc1CC(=O)NCCCc1ccccc1 | 11.2% |
| Cc1ccc(/C=N/Nc2nnc(Cl)c3ccccc23)cc1 | -1.46% |
| COc1ccc(N2CCc3c(C)nc4c(OC)cc(OC)cc4c32)c(OC)c1 | -47.6% |
| O=S(=O)(c1ccccc1OC(F)(F)F)N1CCN(c2ccnc3cc(Cl)ccc23)CC1 | 9.89% |
| Cc1ccc(CN2CCN(Cc3cccn3-c3ccccn3)CC2CCO)cc1 (stereo not shown) | -82.4% |
| Cc1nn2c(-c3ccc(Cl)cc3Cl)nnc2s1 | -0.908% |
